Results published in PubChem BioAssay AID687001 (Broad Institute, 2013).
Entries with a potency or affinity are not part of this list. Activity calls are given as the source filed them.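 Rule for the calls: active = signal-lowering compounds whose fitted half-maximal concentration is at or below twice the top tested dose in every run; inconclusive = runs disagree, flat 30 to 70% inhibition, or poor curve fit; inactive = the rest.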

Each compound was assayed against Protein S100-A4 (Homo sapiens) (UniProt P26447) (assay: human S100A4 peptide interaction inhibition curves – biochemical, fluorescence polarization, cherry-picked hits, dose response (AID 687001)). Settings: FP, S100A4/TAMRA-myosin IIA peptide binding; series mostly up to 11 µM.
Sequence of Protein S100-A4 (Homo sapiens) (P26447 whole entry, looked up): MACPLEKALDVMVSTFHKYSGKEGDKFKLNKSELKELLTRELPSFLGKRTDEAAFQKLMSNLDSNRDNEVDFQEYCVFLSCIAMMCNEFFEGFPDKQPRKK

outcome, inactive:
CCC(=O)N1C[C@H](C)[C@@H](OC)CN(C)C(=O)c2ccc(NC(=O)Nc3ccccc3)cc2OC[C@H]1C
Cc1cccc(NS(=O)(=O)c2c(C(=O)N3CCOCC3)c(C)n(C)c2C)c1C
Fc1ccc(Nc2nc(N3CCOCC3)nc(N3CCOCC3)n2)cc1
CN(C)CC(=O)N1CC2(C1)[C@@H](c1ccccc1)[C@@H](CO)N2S(C)(=O)=O
C[C@@H]1CN([C@@H](C)CO)C(=O)c2cccc(NC(=O)Nc3cccc4ccccc34)c2O[C@H]1CN(C)C(=O)Nc1ccccc1
C[C@@H]1CCCCO[C@@H](CN(C)C(=O)CCC(F)(F)F)[C@@H](C)CN([C@@H](C)CO)C(=O)c2cc(NC(=O)c3ccccc3)ccc2O1
Cc1ccc(CN2C(=O)CSc3ccc(C(=O)NC4CC4)cc32)cc1
CC1CCCCC12NC(=O)N(CC(=O)OCC(=O)Nc1ccc(F)cc1[N+](=O)[O-])C2=O (centres undefined)
CC(C)(C)[C@H]1COC(=O)CC/C=C\C[C@H](CC(=O)N(CCO)Cc2ccccc2)C(=O)N1
CC(NC(=O)Nc1ccc(F)cc1)c1ccc2c(c1)OCO2 (centres undefined)
C[C@H](CO)N1C[C@H](C)[C@@H](CN(C)S(=O)(=O)c2cccs2)OCCCC[C@H](C)Oc2ccc(NS(C)(=O)=O)cc2C1=O
CC(C)(C)c1cc[n+](-c2[nH]c(=O)sc2/C=N/N=C(\[O-])c2ccccc2)cc1
Cc1ccc(-c2ccc(=O)n(Cc3ccc(F)cc3)n2)cc1
Cc1cc2cc(C#N)c(N3CCOCC3)nc2cc1Cl
CSc1cccc(NC(=O)C2CCN(S(=O)(=O)c3ccc4c(c3)NC(=O)CO4)CC2)c1
COc1ccc(-c2sc3ccccc3c2-c2ccc(OCCN(C)C)cc2)cc1
O=C1CCCn2cc(nn2)COC[C@@H](Cc2ccccc2)N1
C[C@@H]1CCCCO[C@@H](CN(C)S(=O)(=O)c2ccccc2)[C@@H](C)CN([C@@H](C)CO)C(=O)c2cc(NC(=O)CCCN(C)C)ccc2O1
CC(OC(=O)C1=COCCO1)C(=O)Nc1ncc(Cl)cc1Cl (centres undefined)
COc1ccc(N(CC(=O)NC2CCCCC2)C(=O)CNC(=O)c2cccs2)cc1OC
Cc1noc(C)c1NC(=O)N(C)C[C@H]1Oc2c(NC(=O)CCCCCC(=O)Nc3ccccc3N)cccc2C(=O)N([C@@H](C)CO)C[C@H]1C
COc1ccc(-c2coc(CCC(=O)N3CCN(c4cc(C)ccc4C)CC3)n2)cc1
Cc1ccc(CNC(=O)c2[nH]c(C(F)(F)F)nc2-c2ccccc2)cc1
Cc1nc2ccccc2nc1CC(O)(c1ccccc1)c1ccccc1
O=C(OCc1cc(=O)n2ccsc2n1)c1ccc(OC(F)F)cc1
CC1CCCCC1NC(=O)CSc1nnc(-c2ccco2)n1N (centres undefined)
O=C(CNC(=O)c1ccc(Cl)cc1Cl)OCc1cn2cc(Br)ccc2n1
Cc1cc(C)n2nc(Sc3ncccc3[N+](=O)[O-])nc2n1
CC1CC(C)CN(CCCNC(=O)c2cc3c(s2)-c2ccccc2OC3)C1 (centres undefined)
COc1cccc(CNC(=O)C2CCCN(S(=O)(=O)c3ccc4c(c3)C(C)(C)C(=O)N4C)C2)c1 (centres undefined)
CCS(=O)(=O)Nc1ccc2c(c1)C(=O)N(C)C[C@@H](OC)[C@@H](C)CN(C(C)=O)[C@H](C)CO2
Cc1noc(C)c1S(=O)(=O)N(C)C[C@@H]1OCCCC[C@H](C)Oc2ccc(NC(=O)C3CCCCC3)cc2C(=O)N([C@H](C)CO)C[C@H]1C
Cc1cccc(Nc2c3c(nc4ccccc24)CCC3)c1
N#C[C@@H]1[C@H](c2ccccc2-c2cccc(F)c2)[C@@H](CO)N1C(=O)C1CC1
COC(=O)C[C@@H]1CC[C@H](NC(=O)c2cnccn2)[C@@H](CO)O1
O=C(Cc1c(F)cccc1Cl)Nc1ccccn1
Cc1ccc(C(=O)N2CCN(c3ccc4c(c3)C3CC4CCN3C(=O)OCc3ccccc3)CC2)cc1 (centres undefined)
Nc1cc(-c2ccncc2)c[nH]c1=O
COc1ccccc1N1CC(C(=O)Nc2ccc(C)c(S(=O)(=O)N3CCOCC3)c2)CC1=O (centres undefined)
